Assay outcomes deposited in PubChem by National Center for Advancing Translational Sciences (NCATS).
CHX counter – counter-screen for Shiga toxin inhibitors: cycloheximide protein synthesis inhibition; 300,000 tested, 12% active; max response, %; cell reporter, cycloheximide protein synthesis inhibition counterscreen; AID 2314; in the data active means max response mostly above about 13%, no sharp cut-off; inactive means mostly below about 14%; further: read at 38.3 µM for the half of the compounds with a filed dose; 0% is about no effect
Pf growth 96h – P. falciparum growth inhibition at 96 hours; 320,000 tested, 6.9% active; Potency, µM (doses to about 28.7 µM), for inactives: top-dose activity change, negative = inhibition, actives largely listed as inhibitors; P. falciparum luciferase reporter growth, 96 h; further: potency means the concentration at half of the fitted maximal effect; on the % scale 0 is the no-effect control and ±100 the full control effect
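Cell-based qHTS: luciferase-tagged P. falciparum in erythrocytes (2% hematocrit, 0.05% parasitemia final) incubated with compounds for 96 hours, 37 C, 5% CO2; luciferase detection reagent then added and luminescence measured.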
HCV inh – inhibitors of hepatitis C virus infection; Huh7.5.1 HCVcc-Cre infection, luciferase reporter, 44 h; Potency, µM (top dose mostly 41.8 µM), inactives show at the highest dose activity change, negative = inhibition, hits mostly inhibitors; 340,000 tested, 3.4% active; AID 651820; further: potency means the concentration at half of the fitted maximal effect; on the % scale 0 is the no-effect control and ±100 the full control effect
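Infectious HCV cell culture screen: compound-treated cells (1,000/well, pre-plated 4 h) are infected with HCVcc-Cre at roughly 0.5 moi and grown 44 h. Infection is quantified by luciferase signal after 15 min substrate incubation at room temperature.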
Shiga inhibitor – Shiga toxin inhibition; Vero cells, Shiga toxin protein synthesis inhibition reporter; inhibition, % at 38.7 µM; AID 2315; 290,000 tested, 9.2% active; in the data active means inhibition mostly above about 28%, no sharp cut-off; inactive means mostly below about 43%; further: 0% is about no effect
Pf growth 48h – inhibits P. falciparum growth in the first generation, 48 h. P. falciparum luciferase growth in erythrocytes, 48 h. Potency, µM (top dose mostly 28.7 µM), without a hit: top-dose activity change, negative = inhibition, most hits filed as inhibitors. 310,000 tested, 5.9% active. AID 504832; further: potency means the concentration at half of the fitted maximal effect; on the % scale 0 is the no-effect control and ±100 the full control effect
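Cell-based growth assay: transgenic P. falciparum expressing firefly luciferase, cultured in red cells within RPMI 1640 containing 0.5% w/v Albumax, 24 mM bicarbonate and gentamycin. A drop in luciferase activity indicates inhibition.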
HCMV antiviral – inhibitors of human cytomegalovirus; HFF cells, HCMV-luciferase reporter, 72 h; active compounds read low; activity change, negative = inhibition, % at 57.5 µM; 410,000 tested, 4.5% active; AID 1259415; in the data active means activity change below about -60%; inconclusive means no clear call, values can overlap the other calls; inactive means above about -39%; further: on the % scale 0 is the no-effect control and ±100 the full control effect
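Luciferase read-out from HCMV-luciferase-infected HFFs (MOI 1 PFU/cell) 72 h post infection at 37C; compounds added after 16 h cell attachment; activity normalized between buffer-only basal and Salinomycin (10uM) inhibitor controls.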
* = called active by the depositor; i = inactive; u = inconclusive; x = not tested or not shown. Sampled rows, rich in hits. Any-hit rate of the full collection: about 21%. Unless noted, the call rests on the fitted dose curve; in most records, active means well fitted inhibition curve with a large enough effect; inconclusive means small, poorly fitted or top-dose-only effect, or another doubt; inactive means no such curve, though single readings can be large or run the other way.

SMILES	CHX counter	Pf growth 96h	HCV inh	Shiga inhibitor	Pf growth 48h	HCMV antiviral
CCN(CC)S(=O)(=O)c1ccc(N/N=C/c2ccc(O)cc2)nc1	-6	u	8%	-8	-21%	u
COc1ccc(NC(=O)NC2CCCc3ccccc32)cc1 (stereo not drawn)	16*	12%	-13%	19	21%	u
Cn1c(=O)c2c(ncn2Cc2nnc(N)s2)n(C)c1=O	3	32%	18%	-5	0%	u
CSc1ccc(CCNC(=O)CCc2c(C)nc3ncnn3c2C)cc1	x	x	x	x	x	10
O=C(Nc1ccc(-n2cccc2)cc1)C1=COC2=NC(=O)N(Cc3ccccc3)CCN12	x	x	x	x	x	-87*
O=C(O)CSc1cccc[n+]1[O-]	1	22%	5%	-8	19%	-32
c1ccc(OCCSc2nnnn2C2CCCCC2)cc1	30*	-14%	6%	95*	381%	87
CC(C)c1ccc(NC(=O)CSc2nc(=O)n(Cc3ccccn3)c3c2CCC3)cc1	x	x	x	x	x	-102*
Nc1nc(SCc2ccc(F)cc2)n[nH]1	9	8%	9%	x	0%	41
Cc1cc(O)c(/C=N/Nc2ccccc2)c(=O)o1	20*	16%	-28%	0	-21%	-14
CC1=Nc2cc(C(=O)NCCCN3CCOCC3)ccc2Sc2c(C)ccc(C)c21	-4	-6%	u	-8	u	-68*
O=C(O)C1C2CCC(CC2)C1C(=O)N1CCN(Cc2ccc(F)cc2)CC1 (stereo not drawn)	2	0%	7%	12	6%	16
O=C(O)c1cccc(-c2nnn(Cc3ccccc3)n2)c1	70*	i	15%	63*	i	31
Cc1sc2ncnc(NCc3cccnc3)c2c1C	6	11%	u	-11	-23%	-61*
O=C1C(=O)N(C(CCc2ccccc2)c2nnnn2Cc2ccccc2)c2ccccc21 (stereo not drawn)	x	x	x	x	x	38
O=C(O)CCC(=O)NNc1ccccc1[N+](=O)[O-]	6	-8%	u	14	-8%	13
O=C(c1ccc(Cl)cc1)C1CCCN(Cc2cccc3cccnc23)C1 (stereo not drawn)	0	-5%	u	-5	9.3µM*	-7
CCOc1ccc(C(=O)CN2C(=O)NC3(CCCCCC3)C2=O)cc1	x	-2%	u	x	u	-5
COc1cc(NC(=O)[C@@H]2CCCN(S(=O)(=O)c3cccc4cccnc34)C2)cc(OC)c1OC	x	u	u	x	u	-2
Cc1ccc(NC(=O)c2oc3ccccc3c2NC(=O)C2CC2)cc1	-1	0%	-2%	1	1%	u
COc1ccc(-c2cn3cccnc3n2)cc1NC(=O)c1ccc(Br)o1	12	10µM*	11µM*	5	-9%	-21
Cc1noc(NS(=O)(=O)c2ccc(NC(=O)c3ccc(F)cc3)cc2)c1C	x	x	21%	x	x	4
O=C(CN1CCCCCC1)Nc1ccc(Br)cc1	24*	u	x	40	x	-10
O=C1/C(=C\c2cc(Br)cc(Br)c2O)SC(=S)N1Cc1ccccc1	-4	11%	u	-5	u	x
N/C(=N\OC(=O)CCCOc1ccccc1)c1cccc(Br)c1	-3	44%	5%	-1	-11%	-20
SMILES	CHX counter	Pf growth 96h	HCV inh	Shiga inhibitor	Pf growth 48h	HCMV antiviral
COc1cc(/C=N/N2CCOCC2)ccc1OCc1ccc(Cl)cc1	37*	30%	-29%	82*	6%	u
CCOC(=O)c1csc(NC(=O)CN2CCN(C)CC2)n1	-2	-6%	3%	5	-1%	35
Fc1ccc(Oc2cnc3ccccc3n2)cc1	22	-13%	5%	39*	22%	-19
COC(=O)c1ccc(NC(=O)c2ccc(NC(=O)c3ccco3)cc2)cc1	-2	-7%	u	-14	u	-18
CCOC(=O)Nc1ccc2c(CN3CCN(S(=O)(=O)c4ccccc4)CC3)cc(=O)oc2c1	0	6.6µM*	u	-8	9.3µM*	3
Cc1cccc(N(CC(=O)NC(C)(C)C)C(=O)CCC(=O)Nc2ccccn2)c1	-2	u	-20%	-5	-18%	18
CC1CN(C)C(C)C/C1=N\Oc1ccc([N+](=O)[O-])cc1 (stereo not drawn)	10	1µM*	u	13	20%	-25
COc1ccc(OC)c(NC(=O)C(Cc2ccccc2)NS(=O)(=O)c2ccc3c(c2)CCC(=O)N3)c1 (stereo not drawn)	x	x	x	x	x	1
Cc1ccsc1C(=O)OCC(=O)N(C)c1c(N)n(Cc2ccccc2)c(=O)[nH]c1=O	x	-8%	1%	x	9%	-29
CC1CCN(C(=O)c2cc(-c3ccc4c(c3)OCO4)on2)CC1	28*	9%	-5%	41*	183%	16
CC(C)(C)OC(=O)N1CCC2(CC1)Oc1ccc(F)cc1C(=O)C21CC(c2ccccc2)=NO1 (stereo not drawn)	x	x	-6%	x	x	-26
CC(C)C[C@H](NC(=O)[C@H](C)NC(=O)CNC(=O)[C@H](CCCCN)NC(=O)[C@H](CCCN=C(N)N)NC(=O)[C@H](C)NC(=O)[C@H](Cc1ccccc1)NC(=O)[C@@H](N)CCCN=C(N)N)C(=O)N[C@@H](CCCN=C(N)N)C(=O)N[C@@H](CCC(N)=O)C(=O)N[C@@H](CCCCN)C(=O)N[C@@H](CC(N)=O)C(=O)N[C@H](C(N)=O)C(C)C	-4	x	x	-4	x	x
Cc1onc(-c2c(Cl)cccc2Cl)c1C(=O)Nn1cnnc1	-3	34%	5%	-5	8%	1
Cc1ccc(C2(c3ccccc3)NC(=O)N(CC(=O)N(C)C3CCS(=O)(=O)C3)C2=O)cc1C (stereo not drawn)	x	u	6%	x	u	4
ClCC(CNCc1ccccc1)c1ccccc1 (stereo not drawn)	x	x	-14%	x	x	-26
O=C(NCCc1ccccc1)c1cc(-c2ccccc2)c(N2CCOCC2)s1	x	x	u	x	x	-32
Cc1cc(-c2ccc(Cl)s2)n[nH]1	29*	75%	-49%	82*	53%	-21
COCCNC(=O)c1c[nH]c2ccc(S(=O)(=O)Nc3ccccc3F)cc2c1=O	-4	-18%	9%	2	3%	57
CCOc1ccc(NC(=O)c2oc3ccccc3c2NC(=O)c2c(F)cccc2F)cc1	x	x	x	x	x	-24
Cc1c(NC(=O)Cn2[nH]c(=O)c3ccccc3c2=O)c(=O)n(-c2ccccc2)n1C	-4	x	16%	-7	9%	-16
